Assay outcomes from PubChem BioAssay.
Six1-Eya2 inh: qHTS Assay for Inhibitors of the Six1/Eya2 Interaction | activity change, % (concentration not given with the values) | Homeobox protein SIX1 (Homo sapiens) + Protein phosphatase EYA2 (Homo sapiens), … | 360,000 compounds, 0.56% hits | AlphaScreen GST-Six1/His-Eya2 binding, biochemical; stronger effect = lower value; in the data active = activity change below about -65%; inconclusive = mostly about -30% to -63%; also: % is scaled to controls: 0 for no effect and ±100 for the full control effect
Target sequence (O00167 whole entry, looked up): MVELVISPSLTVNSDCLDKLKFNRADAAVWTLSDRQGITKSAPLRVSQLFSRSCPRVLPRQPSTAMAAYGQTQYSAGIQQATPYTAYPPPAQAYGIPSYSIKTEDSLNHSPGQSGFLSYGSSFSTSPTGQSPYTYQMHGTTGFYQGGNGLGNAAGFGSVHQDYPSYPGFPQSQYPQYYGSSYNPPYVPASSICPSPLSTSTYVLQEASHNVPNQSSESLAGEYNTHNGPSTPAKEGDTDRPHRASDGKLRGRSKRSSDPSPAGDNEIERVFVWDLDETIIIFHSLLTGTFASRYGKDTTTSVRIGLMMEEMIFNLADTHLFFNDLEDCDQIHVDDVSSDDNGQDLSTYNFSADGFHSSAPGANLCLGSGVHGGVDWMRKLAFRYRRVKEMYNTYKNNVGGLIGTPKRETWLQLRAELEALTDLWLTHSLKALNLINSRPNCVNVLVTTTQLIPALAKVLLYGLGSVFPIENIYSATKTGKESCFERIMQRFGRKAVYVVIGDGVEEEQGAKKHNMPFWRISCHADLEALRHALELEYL
Target sequence (Q15475 whole entry, looked up): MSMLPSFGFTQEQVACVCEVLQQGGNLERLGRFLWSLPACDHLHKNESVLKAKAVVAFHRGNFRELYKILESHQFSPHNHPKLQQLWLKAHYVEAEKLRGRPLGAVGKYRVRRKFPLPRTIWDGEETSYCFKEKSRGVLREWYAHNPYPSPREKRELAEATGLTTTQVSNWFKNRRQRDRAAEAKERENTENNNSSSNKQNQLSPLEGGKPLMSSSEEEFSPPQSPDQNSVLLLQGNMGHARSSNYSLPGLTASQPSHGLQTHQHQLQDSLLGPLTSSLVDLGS
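Six1/Eya2 binding was read as AlphaScreen signal after compounds were pinned into GST-Six1 plus His-tagged Eya2 (5X stock 250/500 nM) in pH 8.0 Tris/NaCl/TCEP buffer, beads added, then incubated 1 h, 37 C, dark.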
CtBP-E1A blk: qHTS Assay for Inhibitors of the CtBP/E1A Interaction. activity change, % (concentration not given with the values). CtBP / adenovirus E1A interaction (AlphaScreen). AlphaScreen GST-E1A/His-CtBP binding, 1536-well; stronger effect = lower value. AID 651724, 2012. 340,000 compounds, 0.49% hits; in the data active = activity change below about -65%; inconclusive = mostly about -30% to -63%; also: % is scaled to controls: 0 for no effect and ±100 for the full control effect
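Steps: dispense buffer (Tris pH 8.0, NaCl 300 mM, TCEP 1 mM, BSA, Tween 20); add 5X protein mix (GST-E1A, His-CtBP, 125 nM each); pin 23 nL compound; 2 h at 37 °C, dark; add 5X beads (50 ug/mL); 1 h; read.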
HP1b chromo inh: HTS for Inhibitors of HP1-beta Chromodomain Interactions with Methylated Histone Tails; Chromobox protein homolog 1 (Homo sapiens), P83916; AlphaScreen HP1-beta / biotin-H3K9me3 peptide binding; Potency, µM (doses to about 114 µM), for inactives: at the highest dose activity change, negative = inhibition, actives largely listed as inhibitors; 390,000 compounds, 0.56% hits; also: potency is read from the fitted curve at half-maximal effect; nearly all actives have a fitted effect of over 70% in size
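HP1-beta protein (50 nM final) preincubated 30 min at room temperature with biotinylated H3(1-18)K9me3 peptide (50 nM) in PBS pH 7.4, 0.01% Tween-20, then compound added for 30 min. AlphaScreen streptavidin donor/nickel chelate acceptor beads (10 ug/mL final), 30 min dark, luminescence read.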
BAZ2B block: qHTS Assay for Inhibitors of BAZ2B | Potency, µM (highest dose often 114 µM), without a hit: top-dose activity change, negative = inhibition, actives largely listed as inhibitors | AlphaScreen BAZ2B-H3K14Ac peptide displacement | 360,000 compounds, 4.4% hits; also: potency is read from the fitted curve at half-maximal effect; % is scaled to controls: 0 for no effect and ±100 for the full control effect; nearly all actives have a fitted effect of over 60% in size
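Compounds, titrated to a top concentration of 110 uM, were incubated 30 min at room temperature with preformed BAZ2B/acetyl-K14 H3 peptide complex (50 nM each). Proximity signal was measured by AlphaScreen after 20 min with beads.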
JMJD2A Tudor inh: qHTS Assay for Inhibitors of JMJD2A-Tudor Domain; Lysine-specific demethylase 4A (Homo sapiens), O75164; AlphaScreen JMJD2A-Tudor / H3K4me3 peptide binding; Potency, µM (titrated, usually from 114 µM), without a hit: top-dose activity change, negative = inhibition, most hits filed as inhibitors; 390,000 compounds, 4.4% hits; also: potency is read from the fitted curve at half-maximal effect; % is scaled to controls: 0 for no effect and ±100 for the full control effect; nearly all actives have a fitted effect of over 50% in size
G9a block: qHTS Assay for Inhibitors of Histone Lysine Methyltransferase G9a. Potency, µM (highest dose often 102 µM), without a hit: at the highest dose activity, negative = inhibition, hits mostly inhibitors. 350,000 compounds, 8.8% hits. G9a H3K9 monomethylation, AlphaScreen, 2 h. Histone-lysine N-methyltransferase EHMT2 (Homo sapiens), Q96KQ7. AID 504332, 2011; also: potency is read from the fitted curve at half-maximal effect; % is scaled to controls: 0 for no effect and ±100 for the full control effect; nearly all actives have a fitted effect of over 75% in size
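Enzyme 20 nM + cpd, 15 min RT; add b-H3K9 pep 500 nM / SAM 20 uM; 2 h RT; anti-H3K9me1 Ab 0.5 ug/mL + SA donor / anti-rabbit acceptor beads 20 ug/mL each, 10 min; AlphaScreen read.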
Starred values were filed as active, the others as inactive; ? = inconclusive; . = no result given; [ ] = dose if it differs, or a comment. Most compounds without a hit are left out; they make up all but 10% or so of the library. Unless noted, calls follow the shape of the dose curve; as a rule, active = well fitted inhibition curve with a large enough effect; inconclusive = small, poorly fitted or top-dose-only effect; inactive = no such curve, though single readings can be large or run the other way.

SMILES | Six1-Eya2 inh | CtBP-E1A blk | HP1b chromo inh | BAZ2B block | JMJD2A Tudor inh | G9a block
CCC(C)(C)n1nnnc1C(c1ccc2ncccc2c1)N1CCN(c2ccc(O)cc2)CC1 (stereo unspecified) | -14 | -8 | 13%[57 µM] | -33% | 14µM* | 10µM*
CCOC(=O)c1cccc(NC(=O)NCc2ccc3c(c2)CCN3C(=O)CC)c1 | . | . | 19%[57 µM] | 0% | -19% | -14%[59 µM]
CN(C)c1ccc(CNC(=O)c2ccc(NC(=O)N3CCCCc4ccccc43)cc2)cc1 | . | . | 9% | 28µM* | 35µM* | ?
COC(=O)NCC(c1cccnc1)N1CCOCC1 (stereo unspecified) | -2 | 3 | 55% | -2% | 2% | ?
COc1cc(SC#N)ccc1N=Cc1c(C)[nH]n(-c2ccc(C)cc2C)c1=O | -30 | -19 | 7% | -38% | -28% | 13µM*
CCCC1(c2ccccc2)NC(=O)N(CC(=O)N(C)Cc2c(F)cccc2Cl)C1=O (stereo unspecified) | -3 | 4 | -12% | -13% | 25µM* | 18%[59 µM]
Clc1ccc2scc(CN3CCCCC3)c2c1 | 11 | 0 | 31% | 5% | -13% | -4%[59 µM]
CC1(C)O[C@@H]2[C@H](O1)[C@@H](COS(=O)(=O)O)O[C@H]2n1c(=S)[nH]c2c(=O)[nH]c(N)nc21 | -9 | -2 | -24% | -6% | 20µM* | 13%[2.33 µM]
CCc1ccccc1NC(=O)Cn1c(=O)n(Cc2ccco2)c(=O)c2sc3ccccc3c21 | . | . | 30% | -9% | -4% | -32%[59 µM]
CCn1c(SCC(=O)c2c(N)n(C3CC3)c(=O)[nH]c2=O)nnc1-c1ccccc1OC | 1 | -5 | 27% | 4% | -18% | 2µM*
COC(=O)CSc1nnc(-c2cccc(O)c2)o1 | . | . | 32%[57 µM] | 1% | -18% | -5%[59 µM]
CN1N=C2c3ccccc3CCC2C1c1ccc(C(F)(F)F)cc1 (stereo unspecified) | 9 | 5 | 44% | -17% | 1% | 5%
CCCS(=O)(=O)c1c(S(=O)(=O)CCC)c2cc(CC)ccn2c1C(=O)c1ccc(Cl)cc1 | . | . | 30% | -3% | -23% | -27%[59 µM]
CCN(CC)c1ccc(/C=N/O)cc1 | 2 | -13 | 18% | -28% | -22% | ?
OCCNc1nc(N2CCCCC2)nc2ccccc12 | -5 | 1 | 44% | 12% | -8% | .
O=C1COc2ccc(-c3csc(NCCc4ccccc4)n3)cc2N1 | -5 | -8 | -18% | 50µM* | ? | 40µM*
CCCCCC(=O)NC(=S)Nc1ccc(N2CCOCC2)cc1 | 7 | . | 0% | ? | -20% | 3.5µM*
O=C(O)c1ccc(-n2cc(-c3cc4ccccc4oc3=O)[nH]c2=S)cc1 | -12 | -2 | -15% | 3% | 1.3µM* | 73%
CCC1CCc2sc(C(=O)OCC(=O)N(CCOC)c3c(N)n(Cc4ccccc4)c(=O)[nH]c3=O)cc2C1 (stereo unspecified) | -7 | 4 | 11% | 1% | -8% | 28µM*
Cc1oc2c(c1C(=O)N1CCC(C)CC1)C(=O)c1ccccc1C2=O | 10 | -11 | 17% | ? | -26% | ?
S=c1c2c(nc3nc[nH]n13)CCC2 | -13 | . | 26% | 45µM* | 6.3µM* | .
CC1CCCN(CCC(=O)c2ccccc2)C1 (stereo unspecified) | 4 | 0 | 16%[57 µM] | . | 1% | .
CCCSCCCNC(=O)c1ccc2c(c1)sc1nc(-c3ccc(OCC)cc3)cn12 | . | . | 65% | 20% | 4% | 15%[59 µM]
O=C1c2ccccc2C(Nc2ccc(F)c(Cl)c2)N1Cc1ccco1 (stereo unspecified) | -4 | -13 | 15% | ? | -30% | 45µM*
COc1ccc(NC(=O)NNC(=O)CCc2ccc(O)c(O)c2)cc1OC | -21 | -2 | ? | -17% | 28µM* | -12%
SMILES | Six1-Eya2 inh | CtBP-E1A blk | HP1b chromo inh | BAZ2B block | JMJD2A Tudor inh | G9a block
O=C(Nc1cccc(-c2nc3ccccc3o2)c1)c1cc([N+](=O)[O-])ccc1N1CCOCC1 | . | . | 21% | ? | -28% | ?
O=C(CSc1nc2ccccc2[nH]1)N1CCN(S(=O)(=O)c2ccc(Cl)cc2)CC1 | -9 | 4 | 42% | 1% | -10% | 35µM*
CC(=O)N1CCN(C(=S)NC(=O)c2ccc(F)cc2)CC1 | 18 | -4 | 10% | . | 1.6µM* | .
COc1cc(/C=C2\SC(=S)N(NC(=O)c3ccc(O)c(OC)c3)C2=O)ccc1O | -6 | ? | 50µM* | 35µM* | 56µM* | 35µM*
N#Cc1nc(COc2ccccc2Cl)oc1NCc1ccc(F)cc1 | -13 | -7 | 4% | ? | ? | 45µM*
COc1cccc(CNC(=O)CN(c2ccc(C(C)C)cc2)S(=O)(=O)c2c(C)n[nH]c2C)c1 | . | . | 26% | . | -28% | 12%[59 µM]
Cc1cccc2nc(Cn3c(=O)n(-c4ccc(Cl)cc4)c(=O)c4c5c(sc43)CCC5)cc(=O)n12 | . | . | 18% | 7% | -12% | 1%[59 µM]
Cc1cc(-c2nc3ccccc3c(=O)o2)ccc1[N+](=O)[O-] | 4 | 3 | 12% | -17% | -15% | -28%
CSC(=S)N/N=C/c1ccccc1 | 0 | -22 | -4% | 13µM* | ? | -1%
COc1ccc(-c2nn(CCC(=O)O)cc2/C=C2\SC(N)=NC2=O)cc1OC | -11 | -2 | 25% | 56µM* | ? | ?
C#CCOCCOCCOCCNc1nc(N2CCOCC2)nc(N2CCN(C(=O)[C@H]([C@@H](C)CC)n3cc(CCCCN)nn3)CC2)n1 | 3 | 5 | 16% | ? | ? | 50µM*
Nc1nc(-c2nc3ccccc3[nH]2)cs1 | -12 | -26 | 34% | -26% | -33% | ?
